Data on 40 compounds can be found in PubChem BioAssay (NCI).

This is part of a sample that, as a whole, favours compounds with a hit. Of some 83,000 tested, about 20% had one in any assay.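 Single-dose data. Exposure time 48 hours. Values below 10 considered active.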 Unmarked numbers belong to inactive results. Activity calls are given as the source filed them.

For the test, the system named is NCI-H23 lung. Description: NCI-60 one-dose screen, 48 h (100 = growth as untreated, 0 = no growth, -100 = all killed). Conditions: 10 µM unless noted. The method, then:
Growth inhibition of the NCI-H23 human Non-Small Cell Lung tumor cell line is measured as a screen for anti-cancer activity. Cells are grown in 96 well plates and exposed to the test compound for 48 hours. Compounds are tested at a single concentration, which is 10^-5 M for most compounds. The reported endpoint is percent growth (GI% or GIPRCNT), where numbers from 0 - 100% represent growth inhibition, and numbers from -100% - 0 represent cell death. For example, a value of 40 represents 60% growth inhibition. A value of 0 means no net growth occurred over the course of the experiment. A value of -40 indicates 40% of cells at the beginning of the experiment died by the end of the experiment. A value of -100 means all cells are dead at the end of the experiment.
NCI-60 Human Tumor Cell Lines Screen was performed using the standard one-dose NCI protocol, which is described in more detail at https://dtp.cancer.gov/discovery_development/nci-60/default.htm.
Compounds with GIPRCNT values below 10 were considered active. Activity score was based on GIPRCNT using the following formula: […]
Score is 0 for GIPRCNT values of 100 or above, 50 for GIPRCNT values of 0, and 100 for GIPRCNT values of -100.
Consider `CCCCCCNC(=O)Oc1ccc(/C(=C(\C)c2ccc(Cl)cc2)c2ccc(OCCCN(C)C)cc2)cc1`, for which the growth was 80.5%.
For the compound `COc1ccc(C2C(C#N)=C(N)Oc3c2sc2c(C)cccc32)cc1` (stereo not given), the growth was 18.2%.
Regarding `C#Cc1cccc(NC(=O)Nc2ccccc2NC(=O)CCl)c1`, the growth was -52.2% [8.25 µM] (active).
With `CC1Cc2ccccc2N1NC(=O)c1ccc(Cl)c(S(N)(=O)=O)c1` (stereo not given) the figure was 96.8%; with `COc1cc(CNS(=O)(=O)c2ccc(C)cc2)ccc1OCc1cn(-c2ccccc2)nn1`, 83%.
Under `CCCCCCN(CCCCCC)c1ccc(/C=C2/SC(=O)NC2=O)c(C)c1` stands 76.5%; under `N#CC1=C(N)Oc2c(sc3c(Br)cccc23)C1c1ccc([N+](=O)[O-])cc1` (stereo not given), 11.7%.
Under `CC(C)n1cnc2c(Nc3cccc(Cl)c3)nc(N[C@H]3CCCC[C@@H]3N)nc21` stands 61.7%; under `CCN1C(=O)N(CC)C2Nn3c(s/c(=C\c4ccc([N+](=O)[O-])cc4)c3=O)=NC21` (stereo not given), 69.3%; under `Cc1ccc(/C=C(\C#N)n2nc3cccc(F)c3n2)cc1`, 83.7%.
Regarding `COc1ccc(S(=O)(=O)n2cc(C3OC(c4cc(OC)c(OC)c(OC)c4)=NN3C(C)=O)c3ccccc32)cc1OC` (stereo not given), the growth is 79.5%.
Under `COc1cc2cc(Oc3ccc(NC(=O)Nc4ccc(Cl)c(C(F)(F)F)c4)cc3)c(C)nc2cc1OCCN1CCOCC1` stands 10.5%; under `CN1CCN(Cc2ccc(NC(=O)c3cncc(C#Cc4cnccc4C#N)c3)cc2C(F)(F)F)CC1`, 49.2%; under `c1ccc2cc(C[n+]3ccn(CCCCCCn4cc[n+](Cc5ccc6ccccc6c5)c4)c3)ccc2c1`, 30.5%.
Under `NC(=O)Nc1ccc2ncnc(Nc3ccc(Cl)cc3)c2c1` stands 100%; under `CCN(CC)Cc1cc(Nc2c3ccc(Cl)cc3nc3ccc(OC)cc23)ccc1O`, 65.7%; under `CCCCCCn1c(-c2ccc(C(=O)O/N=C(\N)c3ccc4c(c3)OCO4)cc2)nc(-c2ccccc2)c1-c1ccccc1`, -30.8% (active).
With `COc1ccc(C2NC(=O)C(C#N)c3c2sc2c(F)cccc32)c(OC)c1` (stereo not given) the figure was 64.8%; with `NCCCNc1nc2ccccc2c2c(=O)c3cc(F)cc(F)c3sc12`, 84%.
For the compound `c1ccc(-c2nc3sc(-c4ccccc4)cn3n2)cc1`, the growth was 83.5%.
With `CC(=O)CC[C@H]1C(=O)N[C@@H](C(C)C)C(=O)N[C@@H](Cc2cc(O)cc(F)c2)C(=O)N2CCC[C@H](N2)C(=O)O[C@H](/C(C)=C/C=C/C(=O)OC(C)(C)C)C/C=C/C=C/[C@H](O)[C@H](C)[C@H]1O` the figure was 42.2%; with `COc1cccc(-c2nn(-c3ccccc3)cc2-c2ccnc(N3CCOCC3)c2)c1`, 82.4%.
With `CCc1cccc2c1S/C(=C/c1ccc(Cl)cc1)C2=O` the figure was 79.6%.
With `CC1=C(SCCC(=O)OC(C[Se]C2=C(C)C(=O)c3ccccc3C2=O)C(=O)NC(C)(C)C)C(=O)c2ccccc2C1=O` (stereo not given) the figure was -42.7% (active); with `NS(=O)(=O)c1ccc(-n2nc(-c3ccc(Cl)cc3)c3ccccc3c2=O)cc1`, 101%; with `COc1c(B(O)O)cc(C)cc1-c1nc2ccc3[nH]ncc3c2c2c1CCCC2`, 70.9%.
Turning to `BrCCCc1n(Cc2ccc3ccccc3c2)c2ccccc2[n+]1Cc1ccc2ccccc2c1`, the growth is -81.3% (active).
Under `COc1ccc(/C=C/c2c(C(=O)/C=C/c3ccc(Cl)cc3)c(C)nc3ccccc23)cc1` stands 35.8%; under `C/C=C(\C)C(=O)N[C@H]1[C@@H](OC(C)=O)C[C@]2(C)C3CC[C@@]4(C)C(CC[C@@H]4C(C)N(C)C)C3CCC2[C@H]1O` (stereo not given in full), 74.4%; under `CN(C)CCCNc1nc2ccccc2c2c(=O)c3cc(F)ccc3sc12`, 70.6%.
With `COc1ccc(CN2c3ccccc3CCc3ccccc32)cc1F`, the growth is 38.7%.
Under `CN1C(=C2C(=O)OC(C)(C)OC2=O)CCC1C(=O)NCc1ccc(Cl)cc1Cl` (stereo not given) stands 97.9%.
With `COc1ccc(-c2nc(NCCO)[nH]c(=O)c2C#N)cc1` the figure was 95.1%; with `COc1nc2ccccc2cc1-c1nc2c(cnn2-c2ccc(Br)cc2)c(=O)[nH]1`, 25.2%.
For the compound `CCCCCCNC(=O)Oc1ccc(/C(=C(\C)c2ccc(Cl)cc2)c2ccc(OCCN(CC)CC)cc2)cc1`, the growth was 67.1%.
With `COc1ccc(-c2[nH]c3ccc(OC)cc3c2/C=C(\C#N)S(=O)(=O)c2ccccc2)cc1` the figure was 24.9%; with `c1cc(NCCc2ccncc2)nc(-n2cnc3ccccc32)c1`, 95.3%; with `CC(C)OC(=O)Nc1ccc(-c2nc(-c3cccc(OCCN4CCOCC4)c3)c(-c3ccnc(Br)c3)[nH]2)cc1`, 33%.
Under `O=c1c2cc(C(F)(F)F)ccc2sc2c(NCCCNCCO)nc3ccccc3c12` stands 45%; under `O=C(S)CNC(=O)c1ccccc1`, 94.3%.
